GRP78 ERSR act = induces the endoplasmic reticulum stress response in human glioma cells. U87-MG GRP78 promoter luciferase reporter, 16 h. Potency, µM, for inactives: at the top dose activation, most hits filed as activators. AID 602332. actives 0.02% (n = 420,000); active = well fitted activation curve with a large enough effect; inconclusive = small, poorly fitted or top-dose-only effect; inactive = no such curve, though single readings can be large or run the other way; also: potency is read from the fitted curve at half-maximal effect; series mostly up to about 76 µM; % of control where 0% means no effect; nearly all actives have a fitted effect of over 35% in size
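Stably transfected U87-MG glioma cells carrying a GRP78-based luciferase sensor; 16 h compound incubation. Luminescence end-point read 10 min after Bright-Glo addition at room temperature.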
KCNH2 WT inh = blocks the wildtype human KCNH2 potassium channel | Q12809 | U2OS, BacMam KCNH2, thallium flux FluxOr; active compounds read low | activity change, % at 1.84 µM | actives 0.37% (n = 340,000) | AID 720551;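 active = maximum activity change below -70%; inconclusive = maximum activity change between -70% and -50%; inactive = maximum activity change above -50%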; also: % is scaled to controls: 0 for no effect and ±100 for the full control effect
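U2OS cells transduced with wild-type KCNH2 virus are loaded with FluxOr dye for 45 min, and thallium flux is measured in kinetic reads before and after stimulation buffer. Rate constants are normalized to DMSO controls.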
TRPML1 ag = agonists of human TRPML1 channel; Q9GZU1; TRPML1-expressing cells, Ca2+ dye fluorescence, FDSS; activation, % (no concentration beside the values); actives 0.12% (n = 410,000); in the data active = activation above about 50%; inconclusive = mostly about 30% to 49%; also: 0% is about no effect
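Cells: TRPML1-DL, 1X Tet inducer, ~16 h at 37 degrees C/5% CO2. Dye: ABD Ca8 no-wash + quencher, 45-90 min RT. Read: 10 s baseline, compound add, 110 s agonist phase; 54-4 EC80 (4uM final), 110 s antagonist phase.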
TRPML1 inh = human mucolipin-1 channel inhibition | Q9GZU1 | AID 624415 | activity change, negative = inhibition, % (test concentration not listed) | TRPML1-inducible cells, Ca2+ dye fluorescence, FDSS; active compounds read low; inhibition of EC80 agonist-evoked calcium signal | actives 0.02% (n = 390,000); in the data active = activity change below about -50%; inconclusive = between about -30% and that limit;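 also: stimulus is agonist 54-4 at its EC80 concentration; % is scaled to controls: 0 for no effect and ±100 for the full control effect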
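TRPML1-DL cells, Tet-induced overnight (~16 h, 37 °C) at 1,500 cells/well, were loaded with Ca8 no-wash dye plus quencher for 45-90 min at room temperature. Compounds were pinned during FDSS kinetic reading; agonist 54-4 at EC80 (4 uM final) then added.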
KCNH2 3.1 block = KCNH2 3.1 (human) potassium channel inhibition. U2OS KCNH2 3.1, thallium flux FluxOr; active compounds read low. activity change, % (tested at about 1.8 µM). actives 0.95% (n = 340,000). AID 720553;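 active = maximum activity change below -70%; inconclusive = maximum activity change from -70% to -50%; inactive = maximum activity change above -50%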;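 also: thallium influx rate constant from kinetic fluorescence after stimulation buffer; % is scaled to controls: 0 for no effect and ±100 for the full control effect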
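Normalized rate constant (relative to positive and negative DMSO controls) derived from a 2 min kinetic fluorescence read after stimulation; U2OS cells expressing the 3.1 isoform via virus at 1.77 x 10^8 /mL.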
PTAP TSG101 blk = blocks PTAP/TSG101 interaction to inhibit HIV-1 budding. Q99816. Fluorescence polarization, FITC-PTAP peptide / Tsg101 binding. Potency, µM (series often up to 115 µM), inactives show at the highest dose activity change, negative = inhibition, actives largely listed as inhibitors. 340,000 tested, under 10 active. AID 493005; active = well fitted inhibition curve with a large enough effect in the main read-out, with a control signal flat, not every such curve was filed as active; inconclusive = small, poorly fitted or top-dose-only effect, or effect the other way, or a change in a side signal; inactive = no such curve, though single readings can be large or run the other way; also: potency is read from the fitted curve at half-maximal effect; % of control where 0% means no effect
Target sequence (Q99816 whole entry, looked up): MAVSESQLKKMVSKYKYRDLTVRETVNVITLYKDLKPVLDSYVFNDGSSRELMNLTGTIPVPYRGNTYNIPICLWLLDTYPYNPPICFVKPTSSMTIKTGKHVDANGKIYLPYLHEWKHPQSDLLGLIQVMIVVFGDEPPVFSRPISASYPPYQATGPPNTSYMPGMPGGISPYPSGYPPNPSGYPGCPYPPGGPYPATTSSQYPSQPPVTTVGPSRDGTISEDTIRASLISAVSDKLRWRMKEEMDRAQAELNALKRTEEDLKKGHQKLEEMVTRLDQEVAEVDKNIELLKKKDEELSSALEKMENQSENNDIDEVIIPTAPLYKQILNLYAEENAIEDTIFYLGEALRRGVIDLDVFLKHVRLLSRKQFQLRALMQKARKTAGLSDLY
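Fluorescence polarization binding of Tsg101 binding domain (10 uM final) to FITC-labeled PTAP peptide (50 nM final) in HEPES pH 7.5 buffer with NaCl, Tween 20, EDTA, TCEP. Compounds added before peptide; binding 20 min at RT.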
Starred values were filed as active, the others as inactive; ? = inconclusive; . = no result given; ! = not active in a repeat. Compounds with a hit are over-represented: about 1% of the library has one in this group of screens.

SMILES | GRP78 ERSR act | KCNH2 WT inh | TRPML1 ag | TRPML1 inh | KCNH2 3.1 block | PTAP TSG101 blk
OCC1(CCc2ccccc2)CCCN(CCCc2ccccc2)C1 (stereo not drawn) | 0% | ? | 0 | 4 | -96* | -1%
CC(=O)c1ccccc1C(=O)NCC1Cc2cccc(-c3cccnc3)c2O1 (stereo not drawn) | -4% | . | . | . | . | .
O=C(Cn1cncn1)N/N=C/c1cc([N+](=O)[O-])ccc1O | -2% | -104* | 0 | 16 | 4 | 0%
COc1ccc(C(=O)N/N=C/c2ccc(OC)c(COc3ccc(F)cc3)c2)cc1 | -2% | 13 | 2 | 27 | -45 | -3%
COc1ccc(C(=O)N(c2ccc(OC)cc2)S(=O)(=O)c2cccs2)cc1 | -4% | 4 | 1 | 33 | 4 | -3%
COC(=O)C1CCN(C(=O)c2oc3c(Cl)cc(C)cc3c2C)CC1 | -5% | -7 | 2 | -22 | 11 | -6%
O=C(c1ccc([N+](=O)[O-])cc1)N(Cc1cccs1)C1CCS(=O)(=O)C1 (stereo not drawn) | -2% | 31 | 0 | -19 | -101* | -3%
CCN1CCCC1CNCc1cc2ccc(SC)cc2nc1-c1cc(OC)ccc1OC (stereo not drawn) | 0% | . | . | . | . | .
CCC1CN(CCNC(=O)c2cc3ccccc3oc2=O)Cc2cc(OC)ccc2O1 (stereo not drawn) | -2% | . | . | . | . | .
CCC(C)c1ccc(NC(=O)Nc2cnccn2)cc1 (stereo not drawn) | 3% | -281* | 0 | 3 | -12 | -2%
CN(Cc1ccccc1)C(=O)c1ncn(Cc2ccccc2)c1C(=O)N(C)Cc1ccccc1 | 4% | 4 | 1 | -3 | -72* | -5%
Cc1ccc(N2C(=O)CC(n3nc(C)cc3C)C2=O)cc1 (stereo not drawn) | -4% | -6 | 0 | -14 | -211* | -6%
CCC1CN(CCNC(=O)c2cn3cc(C)ccc3n2)Cc2cc(OC)ccc2O1 (stereo not drawn) | 3% | . | . | . | . | .
Cc1ccc(-c2cc(C(=O)N3CCN(c4ccccc4O)CC3)c3ccccc3n2)o1 | 4% | 8 | 0 | -3 | -5 | -2%
Cc1ccc(F)cc1S(=O)(=O)NCc1nc(N2CCCC2)c2cccc(C)c2n1 | -4% | . | . | . | . | .
COc1cccc(C(=O)NC(=S)N2CCN(c3ccc(C(F)(F)F)cc3[N+](=O)[O-])CC2)c1 | -4% | -3 | 0 | 0 | 3 | 0%
COCc1c(C(=O)N2CCN(c3ccccc3O)CC2)cnn1-c1nccc(-c2cccs2)n1 | -3% | . | . | . | . | .
CC(=O)N1Cc2[nH]c3ccccc3c2CC1C(=O)O (stereo not drawn) | 1% | -11 | 1 | 11 | -81* | -1%
Cc1c(Cl)cccc1Nc1nc(N)nc(CN2CCc3ccccc3C2)n1 | 2% | 33 | 0 | 4 | -22 | -6%
COc1ccc(NC(=O)COC(=O)COc2cccc(Br)c2)cc1OC | -2% | 8 | -1 | 17 | -1 | -4%
O=C1c2cccc3c([N+](=O)[O-])ccc(c23)C(=O)N1O | ? | -197* | 0 | 0 | -30 | -12%
CCOC(=O)/C(=C\c1ccc(OC(F)F)cc1)C1=Nn2c(nnc2-c2ccc(Cl)cc2)SC1 | -16% | -78* | 2 | 10 | -70* | -3%
O=C1CCN(Cc2ccc(O)cc2)CCN1[C@H](CO)c1ccccc1 | -2% | -3 | 0 | -24 | -118* | -5%
COc1cc(O)c(C(CCN2CCN(c3ccccc3)CC2)c2ccc3c(c2)OCO3)c(OC)c1 (stereo not drawn) | -2% | ? | 2 | -12 | -90* | -7%
COc1ccc(Cl)cc1NC(=O)c1cc(-c2ccccc2O)n[nH]1 | 11% | -8 | -1 | -7 | -4 | 0%
Cc1c(C(=O)CN2CCN(c3ccccc3)CC2)c2ccccc2n1C | -3% | ? | 0 | 8 | -10 | 0%
Cc1nc(N2CCN(c3ccccn3)CC2)c2c(C)c(C(=O)Nc3ccc(Cl)cc3)sc2n1 | -6% | -26 | 0 | -13 | -38 | -4%
Cc1cccc(C)c1OCCNC(=O)c1ccc2ccccc2n1 | 0% | -3 | 4 | 5 | -89* | -4%

High-throughput results from PubChem BioAssay.
